Bioassay records from PubChem BioAssay.
The list is not random: actives were taken first. Their share in the collection is about 11%.
JMJD2A Tudor: inhibitors of human JMJD2A Tudor domain; Potency, µM (titrated, usually from 114 µM), for the others: at the top dose activity change, negative = inhibition, most hits filed as inhibitors; 390,000 compounds, 4.4% hits; AlphaScreen JMJD2A-Tudor / H3K4me3 peptide binding; also: % is scaled to controls: 0 for no effect and ±100 for the full control effect; nearly all actives have a fitted effect of over 50% in size
BAZ2B block: BAZ2B (human) inhibition. AlphaScreen BAZ2B-H3K14Ac peptide displacement. Potency, µM (highest dose often 114 µM), for the others: at the top dose activity change, negative = inhibition, hits mostly inhibitors. 360,000 compounds, 4.4% hits. AID 504333; also: % is scaled to controls: 0 for no effect and ±100 for the full control effect; nearly all actives have a fitted effect of over 60% in size
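Complex of BAZ2B and biotin-H3K14Ac (50 nM apiece) forms over 30 min at RT, then faces library compounds up to 110 uM for another 30 min; AlphaScreen beads added, 20 min dark incubation, luminescence read.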
HP1b chromo inh: inhibitors of HP1-beta chromodomain binding to methylated histone tails; AlphaScreen HP1-beta / biotin-H3K9me3 peptide binding; 390,000 compounds, 0.56% hits; Potency, µM (titrated, usually from 114 µM), inactives show top-dose activity change, negative = inhibition, most hits filed as inhibitors; P83916; AID 540317; also: nearly all actives have a fitted effect of over 70% in size
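Compound inhibition of the preformed complex between 50 nM HP1-beta and 50 nM biotinylated H3K9me3 peptide was read by AlphaScreen. Buffer was PBS pH 7.4 with 0.01% Tween-20. Incubations ran 30 min at room temperature, with 10 ug/mL donor/acceptor beads.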
G9a block: G9a (human) methyltransferase inhibition; Q96KQ7; G9a H3K9 monomethylation, AlphaScreen, 2 h; Potency, µM (series often up to 102 µM), inactives show top-dose activity, negative = inhibition, actives largely listed as inhibitors; 350,000 compounds, 8.8% hits; AID 504332; also: % is scaled to controls: 0 for no effect and ±100 for the full control effect; nearly all actives have a fitted effect of over 75% in size
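G9a (20 nM) preincubated 15 min RT with compounds, then 500 nM biotinylated H3K9 peptide and 20 uM SAM added; 2 h RT reaction. Monomethyl-H3K9 product detected by AlphaScreen with anti-H3K9me1 antibody, streptavidin donor and anti-rabbit IgG acceptor beads.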
L3MBTL1 inh: L3MBTL1 (human) inhibition. Q9Y468. AlphaScreen L3MBTL1–H3K9me1 peptide binding. Potency, µM (doses to about 57.1 µM), for the others: at the highest dose activity, negative = inhibition, hits mostly inhibitors. 230,000 compounds, 0.66% hits; also: % is scaled to controls: 0 for no effect and ±100 for the full control effect; nearly all actives have a fitted effect of over 60% in size
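Displacement of a biotinylated histone H3(1-15) peptide monomethylated at Lys9 (75 nM) from L3MBTL1 (50 nM) was measured by AlphaScreen after a 30 min room-temperature compound incubation; cefsulodin titration served as intraplate control.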
* hit, by the source's call; [ ] = dose if it differs, or a comment. Calls follow the shape of the dose curve; as a rule, active = well fitted inhibition curve with a large enough effect; inconclusive = small, poorly fitted or top-dose-only effect; inactive = no such curve, though single readings can be large or run the other way. Potency is read from the fitted curve at half-maximal effect.

CC(=O)OC[C@H]1O[C@@H](Oc2cc(O)cc3oc(-c4ccc(O)cc4)cc(=O)c23)[C@H](O[C@@H]2O[C@@H](C)[C@H](O)[C@@H](O)[C@H]2O)[C@@H](O)[C@@H]1O was read as JMJD2A Tudor 0%, HP1b chromo inh 49% and L3MBTL1 inh -1%.
`COC(=O)CSc1cc([N+](=O)[O-])ccc1NC(=O)OC` gave JMJD2A Tudor -11%[57.1 µM], BAZ2B block -3%, HP1b chromo inh 34% and G9a block 35µM*.
`CCCOP(=O)(c1ccc(N(C)C)cc1)C(O)c1ccc(N(C)C)cc1` (stereo unspecified) gave JMJD2A Tudor 8.9µM*, BAZ2B block -23%, HP1b chromo inh 24% and G9a block 0.71µM*.
For CN1CCN(/N=C/c2ccc(N(c3ccccc3)c3ccccc3)cc2)CC1 the results were JMJD2A Tudor 18µM*, BAZ2B block 35µM*, HP1b chromo inh -38%, G9a block 8%[12.7 µM] and L3MBTL1 inh 23%.
O=C(Nc1ccccc1N1CCCC1)c1cccc(F)c1 was read as JMJD2A Tudor -16%, BAZ2B block inconclusive, HP1b chromo inh 26% and G9a block 35µM*.
`C=CCN1C(=O)CSc2ccc(C(=O)NCc3ccco3)cc21` gave JMJD2A Tudor -22%, BAZ2B block -5%, HP1b chromo inh 18%, G9a block 40µM* and L3MBTL1 inh -1%.
`O=S(=O)(c1ccc2c(c1)OCO2)N1CCN(c2nc(-c3cccs3)nc3ccccc23)CC1` gave JMJD2A Tudor -10% and HP1b chromo inh 30%.
`O=C(Nc1nc(-c2ccc(Cl)s2)cs1)c1cccs1` gave JMJD2A Tudor -28%, BAZ2B block -5%, HP1b chromo inh -7%, G9a block 50µM* and L3MBTL1 inh -6%.
Screening CCCC(=O)N(Cc1cc(=O)[nH]c2ccccc12)c1ccccc1OC returned JMJD2A Tudor -15%, BAZ2B block -14%, HP1b chromo inh 20% and G9a block 45µM*.
For CC1(OC(=O)C2CCCC2)C(=O)C=C2C=C(c3ccsc3)N(CC3CC3)C=C2C1=O (stereo unspecified) the results were JMJD2A Tudor inconclusive, BAZ2B block inconclusive, HP1b chromo inh -19% and G9a block 28%[12.7 µM].
`S=c1[nH]nc(-c2ccc(Cl)cc2Cl)n1-c1ccc(Cl)cc1` gave JMJD2A Tudor -25%, BAZ2B block inconclusive, HP1b chromo inh 16% and L3MBTL1 inh 7%.
CCCCn1c(N)c(N(CC(C)C)C(=O)c2cccs2)c(=O)[nH]c1=O was read as JMJD2A Tudor -12%, BAZ2B block -11%, HP1b chromo inh 21%, G9a block inconclusive and L3MBTL1 inh -7%.
O=S(=O)(NCCSCc1c(Cl)cccc1Cl)c1ccc2c(c1)OCCO2 was read as JMJD2A Tudor 1%, BAZ2B block -1%[57.1 µM], HP1b chromo inh 36%, G9a block 39% and L3MBTL1 inh -6%.
COc1ccccc1NS(=O)(=O)c1cccc2nsnc12 was read as JMJD2A Tudor -11%, BAZ2B block -5%, HP1b chromo inh 2% and L3MBTL1 inh 5%.
`CCOc1ccc(N(CC(=O)NC2CCCCC2)C(=O)Cn2nnc(-c3ccc(C)o3)n2)cc1` gave JMJD2A Tudor -8%, BAZ2B block -25%, HP1b chromo inh 3% and G9a block 45µM*.
For COc1cc2c(cc1OC)/C(=C/C(=O)c1ccccc1F)NCC2 the results were JMJD2A Tudor inconclusive, BAZ2B block inconclusive, HP1b chromo inh inconclusive and G9a block 56µM*.
CCOc1cccc(N2C(=O)CC(NCc3ccc(S(N)(=O)=O)cc3)C2=O)c1 (stereo unspecified) was read as JMJD2A Tudor 7%, BAZ2B block -6%, HP1b chromo inh 53%, G9a block 50µM* and L3MBTL1 inh 0%.
For COc1ccc(NC(=O)Cn2c(=O)n(-c3cccc(C(F)(F)F)c3)c(=O)c3sccc32)cc1 the results were JMJD2A Tudor 6%, BAZ2B block -2%, HP1b chromo inh 28% and G9a block -1%[59 µM].
CCc1ccc(CNc2ccc3c(c2)ncn3C)cc1 was read as JMJD2A Tudor inconclusive, BAZ2B block 45µM*, HP1b chromo inh inconclusive, G9a block 3.2µM* and L3MBTL1 inh -8%.
